The text below walks through data of PubChem BioAssay (NCI).

This is part of a sample that, as a whole, favours compounds with a hit. Of some 83,000 tested, about 20% had one in any assay.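 Each cell line was grown in a 96-well plate and treated with one concentration of compound for 48 hours. Values below 10 were considered active.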 A number with no mark means an inactive call. Active and inactive are the calls of the source.

Holding throughout (assay): NCI-60 one-dose screen, 48 h (100 = growth as untreated, 0 = no growth, -100 = all killed)
Holding throughout (conditions): 10 µM unless noted

The test system of assay [1] is T-47D breast.
The subject of assay [2] is BT-549 breast.
Assay [3] deals with MDA-MB-435 melanoma.
For assay [4], the system named is SW-620 colon.
Assay [5] concerns MCF7 breast.
Assay [6] deals with HCT-116 colon.
For assay [7], the system named is HCC-2998 colon.
The test system of assay [8] is KM12 colon.

Regarding `COc1ccc(Cn2cc3c(c2-c2cc(OC)c(OC)c(OC)c2)CCCc2cnoc2-3)cc1N`, the growth was 51.5% in assay [1]; 68.2% in assay [2]; -45.3% (active) in assay [3]; 29.6% in assay [4]; 15.2% in assay [5]; 24.1% in assay [6]. Also, the values for the growth in assay [7] and in assay [8] were 49% and 26.1%, respectively.

As to `Oc1ccccc1-c1nnc(SCc2ccc(O)c3ncccc23)o1`, the growth is 11.6% in assay [1]; 32.3% in assay [2]; 18.5% in assay [3]; 28.2% in assay [4]; 6.74% (active) in assay [5]; 10.5% in assay [6]. Also, the growth in assay [7] was 46%; in assay [8] it was 29.3%.

In the case of `COc1cc(OC)c(S(N)(=O)=O)cc1C(=O)/C=C/c1ccccc1`, the growth is 13.6% in assay [1]; 16.7% in assay [2]; 9.57% (active) in assay [3]; 3.85% (active) in assay [4]; 10.9% in assay [5]; 11.7% in assay [6]. For the same molecule, the growth in assay [7] is 22.3%; in assay [8], 3.96% (active).

For the molecule `CCN(CC)c1ccc2cc(C(=O)NCCOCCOCCOCCn3cc(CCC(=O)Nc4ccc(C(=O)c5ccc(NC(=O)OC(C)(C)C)cc5)cc4)nn3)c(=O)oc2c1`, the growth in assay [1] is -8.51% (active); in assay [2], 26.4%; in assay [3], 62.4%; in assay [4] it was 82.1%; in assay [5], 44.1%; in assay [6], 36.3%. Moreover, the values for the growth in assay [7] and in assay [8] were 96.8% and 36.6%, respectively.

Consider `Oc1ccc(CSc2nnc(-c3ccc(Br)cc3)n2-c2ccccc2)c2cccnc12`, for which the growth is 48.1% in assay [1]; 40.3% in assay [2]; 19.5% in assay [3]; 26.6% in assay [4]; 11% in assay [5]; 21.7% in assay [6]. Further, the growth in assay [7] is 44.9%; in assay [8], 26.3%.

As for `Cc1nn(-c2ccc(Cl)cc2)c(C)c1N=Nc1ccc2oc(=O)ccc2c1`, the growth is 45.9% in assay [1]; 101% in assay [2]; 85.4% in assay [3]; 94% in assay [4]; 78.7% in assay [5]; 66.5% in assay [6]. In addition, the growth in assay [7] is 105%; in assay [8], 90.3%.

For the molecule `CNC(=O)c1cc(Oc2ccc3nc(NC(=O)c4cc(C)cc(C)c4)sc3c2)ccn1`, the growth in assay [1] is 80.1%; in assay [2], 11.6%; in assay [3] it was 40.6%; in assay [4], 92.7%; in assay [5] it was 82%; in assay [6], 32.9%. For the same molecule, the growth in assay [7] is 103%; in assay [8] it was 91.3%.

Consider `O=C1Nc2ccc(Cl)cc2/C1=C/c1ccc(OCc2ccc(Br)cc2F)cc1`, for which the growth in assay [1] was 106%; in assay [2], 129%; in assay [3], 104%; in assay [4], 97.8%; in assay [5], 87.5%; in assay [6] it was 96.7%. Further, the results for the growth in assay [7] and in assay [8] were 112% and 101%, respectively.

In the case of `Cc1cc(=O)n2nc(-c3cn(C)c4ccc(Cl)cc34)sc2n1`, the growth was 50.8% in assay [1]; 108% in assay [2]; 99% in assay [3]; 97.6% in assay [4]; 14.5% in assay [5]; 86.3% in assay [6]. The growth in assay [7] is 102%; in assay [8] it was 94.1%.

As to `CC1CCc2c(sc3nc(SCC(=O)N/N=C/c4ccc(Cl)cc4)n(-c4ccccc4)c(=O)c23)C1` (stereo not drawn), the growth in assay [1] was 103%; in assay [2], 99.6%; in assay [3], 101%; in assay [4], 107%; in assay [5], 90.5%; in assay [6], 89.7%. In addition, the growth in assay [7] is 112%; in assay [8] it was 103%.

With `COc1cc2cc(Oc3ccc(NC(=O)c4cccc(C(F)(F)F)c4)cc3)c(C)nc2cc1OCCN(C)C`, the growth in assay [1] is 91.2%; in assay [2], 101%; in assay [3], 6.7% (active); in assay [4], 79.5%; in assay [5], 22.7%; in assay [6], 61.2%. Besides, the growth in assay [7] is 80.3%; in assay [8], 76.9%.

`C/C(Cc1ccc(Cl)cc1)=C(/c1ccccc1)c1ccc(OCCN)cc1`: the growth was 101% in assay [1]; 95.3% in assay [2]; 95.1% in assay [3]; 102% in assay [4]; 99.9% in assay [5]; 102% in assay [6]. In addition, the figures for the growth in assay [7] and in assay [8] were 99% and 103%, respectively.

Consider `COc1ccc(-c2nc3cc(Cl)c(Cl)cc3n2CC(=O)N=Nc2c(O)[nH]c3ccc(Br)cc23)cc1`, for which the growth in assay [1] is -52.7% (active); in assay [2], 3.05% (active); in assay [3], -59.1% (active); in assay [4], -54.6% (active); in assay [5], -11.6% (active); in assay [6], -31.5% (active). Also, the growth in assay [7] is -25.9% (active); in assay [8], 5.77% (active).

For `CN(C)C(=O)c1ccccc1-n1cnc2ccccc2c1=O`, the growth in assay [1] is 99.2%; in assay [2], 117%; in assay [3] it was 95%; in assay [4], 102%; in assay [5], 96.4%; in assay [6], 100%. The growth in assay [7] was 99.9%; in assay [8] it was 101%.

As for `Cc1cc(O)c(=O)cc2c1C[C@H]1CC(C)(C)/C=C/C[C@]3(C)Oc4cc(=O)c(O)cc(C)c4C[C@H]3C[C@H](O)[C@@]1(C)O2`, the growth in assay [1] was -2.55% (active); in assay [2] it was 1.87% (active); in assay [3], 15.7%; in assay [4], 15.1%; in assay [5], 7.16% (active); in assay [6], 11.3%. In addition, the values for the growth in assay [7] and in assay [8] were 30.8% and 23.6%, respectively.

For `N#C/C(=C\c1ccc(Cl)cc1Cl)C(N)=O`, the growth in assay [1] is 93.7%; in assay [2], 102%; in assay [3], 98.5%; in assay [4], 88.3%; in assay [5], 76.2%; in assay [6], 74%. The growth in assay [7] and in assay [8] was 103% throughout.

On to `CS(=O)(=O)c1ccc2c(c1)c1c(n2Cc2ccc(Cl)cc2)CCCC1`, for which the growth in assay [1] is 51.9%; in assay [2], 89%; in assay [3], 31.1%; in assay [4] it was 74.1%; in assay [5], 72.6%; in assay [6], 61.9%. Also, the growth in assay [7] was 85.5%; in assay [8], 66.6%.

For the molecule `O=C(Nc1cccc(Cl)c1)Nc1nc2ccc([N+](=O)[O-])cc2s1`, the growth was -11.7% (active) in assay [1]; -28.7% (active) in assay [2]; -8.69% (active) in assay [3]; 3.71% (active) in assay [4]; 4.68% (active) in assay [5]; 0.143% (active) in assay [6]. For the same molecule, the results for the growth in assay [7] and in assay [8] were 5.59% (active) and 0.174% (active), respectively.

As for `CCN1C(=O)N(CC)C2SC(N/N=C/c3ccc(F)cc3)=NC21` (stereo not drawn), the growth was 64.8% in assay [1]; -28.4% (active) in assay [2]; -35.8% (active) in assay [3]; 20.8% in assay [4]; 17.5% in assay [5]; 13.7% in assay [6]. The growth in assay [7] is 14.1%; in assay [8], 11.1%.

On to `CC1CCN(S(=O)(=O)c2ncsc2-c2ccccc2)CC1`, for which the growth in assay [1] is 90.7%; in assay [2], 73.5%; in assay [3], 95.5%; in assay [4] it was 100%; in assay [5] it was 72.3%; in assay [6] it was 87.5%. Besides, the growth in assay [7] is 97.4%; in assay [8], 94.8%.

For the molecule `COCCOc1ccc(-c2csc(NC(=O)CN3CCN(CCO)CC3)n2)cc1NS(=O)(=O)c1cccc2c(N(C)C)cccc12`, the growth in assay [1] was 84.5%; in assay [2], 96.1%; in assay [3], 83%; in assay [4], 93.4%; in assay [5] it was 93.6%; in assay [6], 10.8%. Further, the figures for the growth in assay [7] and in assay [8] were 91.3% and 97.4%, respectively.

Turning to `CCN1C/C(=N\S(=O)(=O)c2ccccc2)N(CC)C1=S`, the growth is 102% in assay [1]; 97.3% in assay [2]; 101% in assay [3]; 107% in assay [4]; 97.3% in assay [5]; 91.5% in assay [6]. Besides, the growth is 98.4% in assay [7] and 103% in assay [8].

As for `CCOC(=O)c1c(NC(=O)c2ccc(F)cc2F)sc2c1CCC(=O)C2`, the growth in assay [1] is 81.4%; in assay [2] it was 94.2%; in assay [3], 98.9%; in assay [4] it was 69.7%; in assay [5], 93.4%; in assay [6], 96.5%. The growth was 107% in assay [7] and 90.9% in assay [8].

Consider `N#Cc1ccc(S(=O)(=O)Nc2ccc(-c3cnc(N)[nH]3)cc2)cc1`, for which the growth was 101% in assay [1]; 107% in assay [2]; 108% in assay [3]; 102% in assay [4]; 90.7% in assay [5]; 107% in assay [6]. Further, the growth was 105% in assay [7] and 103% in assay [8].

Turning to `CC(c1ccccc1)N1C(=O)/C(=C/c2csc(C#N)n2)SC1=S` (stereo not drawn), the growth in assay [1] is 69.2%; in assay [2], 90.5%; in assay [3], 94.4%; in assay [4] it was 74.1%; in assay [5], 36.6%; in assay [6], 67.6%. Moreover, the growth in assay [7] is 107%; in assay [8] it was 103%.

Regarding `Cc1occc1-c1nc2s/c(=C\c3cn(-c4ccccc4)nc3-c3ccccc3)c(=O)n2n1`, the growth in assay [1] was 95.2%; in assay [2] it was 97.7%; in assay [3], 98.9%; in assay [4], 97.5%; in assay [5] it was 91.9%; in assay [6], 98.7%. Moreover, the growth in assay [7] was 101%; in assay [8], 102%.

Take `O=C(CSc1nnc(-c2cccs2)n1-c1ccccc1)Nc1ccc(F)cc1`: the growth in assay [1] was 84.7%; in assay [2] it was 99.3%; in assay [3], 80.8%; in assay [4], 97.2%; in assay [5] it was 91.9%; in assay [6], 86.3%. Moreover, the values for the growth in assay [7] and in assay [8] were 125% and 94.1%, respectively.

Consider `CCCC(=O)NC(c1cccnc1)c1cc(Cl)c2cccnc2c1O` (stereo not drawn), for which the growth in assay [1] was 27.7%; in assay [2], 68.8%; in assay [3] it was 38.1%; in assay [4], 26%; in assay [5] it was 12.5%; in assay [6] it was 29.1%. The growth in assay [7] is 51.2%; in assay [8], 30.7%.

On to `C/C(=C(/C)C1CC1CCN(C(=O)c1ccccn1)S(=O)(=O)c1ccc(C)cc1)C1CCCCC1` (stereo not drawn), for which the growth is 78.5% in assay [1]; 120% in assay [2]; 98.2% in assay [3]; 103% in assay [4]; 74.7% in assay [5]; 90.1% in assay [6]. The growth in assay [7] is 97.4%; in assay [8], 98.6%.

For `O=C(/C=C/c1cccc(O)c1)c1ccc(O)cc1`, the growth is 62.6% in assay [1]; 86.5% in assay [2]; 65.5% in assay [3]; 49.2% in assay [4]; 37.3% in assay [5]; 33.8% in assay [6]. The growth was 110% in assay [7] and 33.4% in assay [8].

Take `COc1ccc([C@H]2[C@H](O)C(=O)N2c2cc(OC)c(OC)c(OC)c2)cc1Cl`: the growth is 69.9% in assay [1]; 1.85% (active) in assay [2]; -0.621% (active) in assay [3]; 17.8% in assay [4]; 9.61% (active) in assay [5]; 2.62% (active) in assay [6]. Also, the results for the growth in assay [7] and in assay [8] were 13.8% and 11.3%, respectively.
